WRN inhibitor: WRN helicase (human) inhibition | hit rate 0.46% among 360,000 | Potency, µM (highest dose often 114 µM), most hits filed as inhibitors | AID 651768 | WRN helicase unwinding, fluorescent forked duplex, kinetic; also: nearly all actives have a fitted effect of over 55% in size
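Enzyme (20 nM final) and test compound sit together 15 min at room temperature before substrate addition. Substrate is a single-forked duplex oligonucleotide (100 nM) labelled with fluorophore and quencher, with 2 mM ATP; helicase unwinding raises red fluorescence, read kinetically.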
POLB inh: DNA polymerase beta (human) inhibition; P06746; Pol beta primer extension/strand displacement, fluorescence kinetic; Potency, µM (series often up to 114 µM), actives largely listed as inhibitors; hit rate 1.3% among 340,000
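Enzyme-only controls used 10 nM Pol beta; buffer lacking enzyme served as negative control. Compound preincubated 15 min, then 50 nM substrate added; 0 and 10 min reads at room temperature.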
Pol iota inh: inhibitors of human DNA polymerase iota | Q9UNA4 | hit rate 1% among 390,000 | Pol iota fluorescent replication assay, 10 min | Potency, µM (highest dose often 115 µM), actives largely listed as inhibitors | AID 588590
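Pol iota at 10 nM preincubated 15 min with compounds at room temperature; reaction started with fluorescent substrate, 50 nM final. Fluorescence read kinetically at 0 and 10 min; buffer-only wells as negative control.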
FEN1 inh: blocks human flap endonuclease 1 | Recombinant FEN1 flap cleavage, fluorescence, 15 min | hit rate 0.35% among 390,000 | P39748 | Potency, µM (doses to about 114 µM), usual class: inhibitors; also: nearly all actives have a fitted effect of over 65% in size
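In this screen, 50 nM flap DNA substrate was added to 10 nM FEN1 pretreated with compound for 15 min at room temperature; cleavage was followed with reads at 0 and 15 min, and Hill fitting gave concentration–response parameters.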
Pol eta inh-1: inhibitors of human DNA polymerase eta; Potency, µM (top dose mostly 114 µM), hits mostly inhibitors; Q9Y253; recombinant Pol eta, fluorescent DNA replication assay; hit rate 1.2% among 390,000
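Fluorescent replication assay: 50 nM final substrate added after a 15 min room-temperature compound preincubation with 10 nM enzyme. Signal taken at 0 min and again at 10 min.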
Pol kappa inh-1: inhibitors of human DNA polymerase kappa; Potency, µM (top dose mostly 107 µM), most hits filed as inhibitors; Q9UBT6; hit rate 0.53% among 400,000; purified Pol kappa, fluorescent DNA synthesis assay, 10 min
Target sequence (Q9UBT6 whole entry, looked up): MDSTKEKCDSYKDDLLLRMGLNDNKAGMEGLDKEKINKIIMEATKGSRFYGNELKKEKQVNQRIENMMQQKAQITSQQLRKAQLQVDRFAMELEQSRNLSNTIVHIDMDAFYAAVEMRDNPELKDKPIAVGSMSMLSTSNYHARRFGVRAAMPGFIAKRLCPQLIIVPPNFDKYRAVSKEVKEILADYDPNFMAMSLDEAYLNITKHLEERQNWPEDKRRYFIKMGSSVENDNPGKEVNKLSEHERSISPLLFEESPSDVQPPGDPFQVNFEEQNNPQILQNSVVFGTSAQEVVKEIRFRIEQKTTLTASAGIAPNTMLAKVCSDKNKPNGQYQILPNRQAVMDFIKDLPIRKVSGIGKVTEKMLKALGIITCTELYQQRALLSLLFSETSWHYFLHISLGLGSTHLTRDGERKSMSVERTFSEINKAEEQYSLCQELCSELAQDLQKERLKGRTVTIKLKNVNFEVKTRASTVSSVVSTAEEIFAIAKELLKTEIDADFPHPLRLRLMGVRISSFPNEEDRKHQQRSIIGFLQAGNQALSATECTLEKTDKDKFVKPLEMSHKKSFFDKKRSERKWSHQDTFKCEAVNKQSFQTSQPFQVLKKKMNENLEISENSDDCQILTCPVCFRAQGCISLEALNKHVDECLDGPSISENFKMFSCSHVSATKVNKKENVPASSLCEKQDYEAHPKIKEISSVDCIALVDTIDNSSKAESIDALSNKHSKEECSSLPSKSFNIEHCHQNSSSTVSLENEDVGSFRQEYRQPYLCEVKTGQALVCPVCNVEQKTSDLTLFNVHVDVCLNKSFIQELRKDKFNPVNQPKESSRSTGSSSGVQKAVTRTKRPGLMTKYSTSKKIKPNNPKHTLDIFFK
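10 nM Pol kappa preincubated 15 min at room temperature with compounds, then reaction started with substrate at 50 nM final. Fluorescence read kinetically at 0 and 10 min; buffer-only wells served as negative control.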
GALK inh confirm: confirmation of human galactokinase (GALK) inhibitors. Potency, µM (top dose mostly 115 µM), actives largely listed as inhibitors. shares compounds with Pol eta inh-1. AID 2015. hit rate 70% among 150. purified GALK, Kinase-Glo ATP depletion luminescence
Redox cycling: redox cycling activity in phenol red-HRP assay; shares compounds with Pol eta inh-1; Phenol red-HRP H2O2 redox cycling, absorbance 600 nm; Potency, µM (titrated, usually from 115 µM), hits mostly inhibitors; hit rate 40% among 150; AID 2035
HEK293 tox: HEK-293 cytotoxicity, GALK inhibitor secondary; shares compounds with Pol eta inh-1; HEK-293 viability, ATP luminescence (CellTiter-Glo), 24/48 h; Potency, µM (series often up to 46.1 µM), most hits filed as inhibitors; hit rate 10% among 170; AID 2547
Pol kappa inh-2: Pol kappa (human) inhibition, cherry-pick confirmation; shares compounds with Pol eta inh-1; purified Pol-kappa, fluorescent strand-displacement substrate; Potency, µM, actives largely listed as inhibitors; hit rate 76% among 920; AID 720501
Pol eta inh-2: Pol eta (human) inhibition, cherry-pick confirmation | shares compounds with Pol eta inh-1 | Pol eta primer extension, TAMRA/BHQ fluorescence, 10 min | Potency, µM, actives largely listed as inhibitors | hit rate 64% among 2,600 | AID 720502
Large screens that a line does not name were inactive (follow-up assays come after a bar, where shown); ! = a repeat was not active. In the library only some 2.4% were active in any assay of this set; here they are far more common. Calls follow the shape of the dose curve; as a rule, active = well fitted curve in the direction sought with a large enough effect; inconclusive = small, poorly fitted or top-dose-only effect, or another doubt; inactive = no such curve, though single readings can be large; an effect the other way counts as inactive or inconclusive.

O=C(N=C1c2ccccc2CN1c1ccc(F)cc1)c1ccc(Cl)nc1	none
S=C(NCc1ccco1)NCc1ccco1	Pol iota inh inconclusive, Pol eta inh-1 inconclusive, Pol kappa inh-1 inconclusive (no result: POLB inh) | Pol eta inh-2 inconclusive
CC(=O)N(C)N1c2ccccc2CCc2ccccc21	none
CCn1cnc2cc(NCc3ccc(OC)cc3)ccc21	none
CCSc1nnc(NC(=O)C2CC=CCC2C(=O)O)s1 (centres undefined)	POLB inh 31.6µM, Pol iota inh inconclusive, Pol eta inh-1 20µM | Pol eta inh-2 inconclusive
CC(=O)Nc1ccc(S(=O)(=O)N/N=C/c2ccc(C)s2)cc1	none
Cc1nc2nc(SCc3ccc(F)cc3Cl)nn2c(C)c1Cc1ccccc1	none (no result: WRN inhibitor)
Cc1ccc(OCc2ccoc2C(=O)O)cc1C	POLB inh 17.8µM, Pol iota inh inconclusive, Pol eta inh-1 7.08µM, Pol kappa inh-1 inconclusive | Pol eta inh-2 inconclusive
Oc1ccc(NCc2ccc(OCc3ccccc3)cc2)cc1	Pol iota inh 10µM, FEN1 inh inconclusive, Pol eta inh-1 79µM!, Pol kappa inh-1 inconclusive | Pol eta inh-2 inconclusive
O=C1C=CC(=O)N1CCCCCCCCCCN1C(=O)C=CC1=O	WRN inhibitor 3.16µM, Pol iota inh inconclusive, Pol eta inh-1 35.5µM (no result: POLB inh) | Pol kappa inh-2 inconclusive
COc1cc(C(CC(=O)N2CCCC2)c2c(OC)cc(OC)c3c(-c4ccccc4)cc(=O)oc23)cc(OC)c1OC (centres undefined)	POLB inh 45µM, Pol iota inh inconclusive, Pol eta inh-1 40µM, Pol kappa inh-1 inconclusive | Pol eta inh-2 inconclusive
CC(C)N(C(=O)C(F)(F)F)C(C(=O)NC1CCCCC1)c1ccncc1 (centres undefined)	none
CCCc1nc2c(ccc3ccccc32)cc1CC	none
Cc1c(Cl)cnc(NC(=O)COC(=O)CNC(=O)c2ccccc2)c1Cl	Pol eta inh-1 50µM (no result: POLB inh) | Pol kappa inh-2 inconclusive | Pol eta inh-2 inconclusive
O=C(c1ccco1)N1C2C=CC(C2)C1(C(F)(F)F)C(F)(F)F (centres undefined)	Pol iota inh inconclusive, Pol eta inh-1 35.5µM | Pol eta inh-2 inconclusive
Cc1ccc(-c2csc3ncn(CC#N)c(=O)c23)cc1C	POLB inh 31.6µM, Pol iota inh 28.2µM, FEN1 inh inconclusive, Pol eta inh-1 20µM, Pol kappa inh-1 79.4µM | Pol kappa inh-2 59.7 | Pol eta inh-2 53.6
C=C(C)Cn1c(CCNC(=O)C(C)C)nc2ccccc21	none
O=C(NNC(=O)c1ccccc1C(=O)O)c1cc2ccccc2o1	Pol iota inh inconclusive | GALK inh confirm 33µM | Redox cycling inactive | HEK293 tox inactive
COc1ccc(C(CC(=O)N2CCOCC2)c2c(OC)cc(OC)c3ccc(=O)oc23)cc1 (centres undefined)	POLB inh inconclusive, Pol iota inh inconclusive, Pol eta inh-1 inconclusive, Pol kappa inh-1 inconclusive
CCOC1=C/C(=C/c2c(N)n3nc(-c4ccccc4)sc3nc2=O)C=CC1=O	WRN inhibitor inconclusive, POLB inh 35µM, Pol iota inh inconclusive, Pol eta inh-1 28µM, Pol kappa inh-1 inconclusive | Pol eta inh-2 inconclusive
O=C(O)c1cccc(-c2ccc(/C=N/Nc3nn[nH]n3)o2)c1	POLB inh inconclusive, Pol eta inh-1 inconclusive, Pol kappa inh-1 inconclusive | Pol eta inh-2 67.5
CC(=O)c1cnc2c(-c3ccc(Cl)cc3)cnn2c1C	none
COc1ccc(-n2nnc3c(=O)n(CC(=O)N4CCC(C)CC4)cnc32)cc1	none | GALK inh confirm inactive | Redox cycling inactive | HEK293 tox inactive
O=C(O)CCc1ccc(S(=O)(=O)Nc2ccc(OCc3ccccc3)cc2)cc1	POLB inh inconclusive, Pol iota inh inconclusive, Pol eta inh-1 22µM, Pol kappa inh-1 inconclusive | Pol eta inh-2 67
Cc1cc(=O)n(Cc2ccccc2)c2c(C)cccc12	none
CCn1c(=O)c2cc(C(=O)NC3CCCCCC3)sc2c2ccccc21	none (no result: WRN inhibitor)
O=C(CSCc1ccccc1)N1CCN(S(=O)(=O)c2ccc(F)cc2)CC1	none | GALK inh confirm inactive | Redox cycling inactive | HEK293 tox inactive
CCOC(=O)c1c(NS(=O)(=O)c2ccc(Br)cc2)sc2c1CCC2	WRN inhibitor inconclusive, Pol iota inh 11.2µM, Pol eta inh-1 20µM, Pol kappa inh-1 79.4µM (no result: POLB inh) | Pol eta inh-2 inconclusive
COc1cc(/C=C/c2ccc3cccc([N+](=O)[O-])c3n2)ccc1OCC(=O)O	POLB inh inconclusive, Pol iota inh inconclusive, Pol eta inh-1 20µM, Pol kappa inh-1 inconclusive | Pol kappa inh-2 inconclusive | Pol eta inh-2 76
COc1ccc(N2C(=NC(=O)C3CCCCC3)SC3CS(=O)(=O)CC32)cc1Cl (centres undefined)	none
Cc1ccc(/C=c2/sc3n(c2=O)CCCN=3)o1	POLB inh inconclusive
COC(=O)c1ccc(NC(=O)CSc2nc(=O)[nH]c3c2CCCC3)cc1	none (no result: WRN inhibitor)
Cc1cccc(C)c1NC(=S)NC1CCCCC1	none
O=C(COc1ccc(Br)cc1Br)NC(=S)Nc1cccc(CO)c1	none

Bioassay records from PubChem.
